Source: PubChem
Pf growth 96h: P. falciparum growth inhibition at 96 hours | P. falciparum luciferase reporter growth, 96 h | Potency, µM (series often up to 28.7 µM), for inactives: top-dose activity change, negative = inhibition, hits mostly inhibitors | actives 6.9% (n = 320,000) | AID 504834
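Two parasite generations (96 h, 37 C, 5% CO2) of compound exposure in infected erythrocytes (0.05% parasitemia, 2% hematocrit). Luciferase-reporter P. falciparum; decreased luminescence indicates inhibited growth, aimed at apicoplast-acting delayed death.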
Pf growth 48h: inhibits P. falciparum growth in the first generation, 48 h; AID 504832; Potency, µM (titrated, usually from 28.7 µM), for inactives: at the highest dose activity change, negative = inhibition, actives largely listed as inhibitors; actives 5.9% (n = 310,000); P. falciparum luciferase growth in erythrocytes, 48 h
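Parasite viability was followed by luminescence of a genomically integrated firefly luciferase. Cultures held 0.1% parasitemia at 2% hematocrit (final), incubated under 5% CO2 at 37 C.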
HCV inhibitor: HCV inhibition; Huh7.5.1 HCVcc-Cre infection, luciferase reporter, 44 h; Potency, µM (titrated, usually from 41.8 µM), for the others: top-dose activity change, negative = inhibition, usual class: inhibitors; actives 3.4% (n = 340,000); AID 651820
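Infectious HCVcc-Cre (~0.5 moi) was added to cells just after compound, with cells seeded 4 h earlier at 1,000 per well. Luciferase activity after 44 h culture reported infection; substrate was incubated 15 min at room temperature before reading.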
AmpC inh no detg: blocks E. coli AmpC beta-lactamase in detergent-free assay | AID 485341 | Potency, µM (titrated, usually from 57.1 µM), for the others: at the highest dose activity change, negative = inhibition, actives largely listed as inhibitors | actives 0.52% (n = 330,000) | AmpC nitrocefin hydrolysis, absorbance 480 nm, 0.0001% Triton | P00811;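 further: plate controls were no compound for no effect and no enzyme for full effect; nearly all actives have a fitted effect of over 20% in size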
Target sequence (P00811 whole entry, looked up): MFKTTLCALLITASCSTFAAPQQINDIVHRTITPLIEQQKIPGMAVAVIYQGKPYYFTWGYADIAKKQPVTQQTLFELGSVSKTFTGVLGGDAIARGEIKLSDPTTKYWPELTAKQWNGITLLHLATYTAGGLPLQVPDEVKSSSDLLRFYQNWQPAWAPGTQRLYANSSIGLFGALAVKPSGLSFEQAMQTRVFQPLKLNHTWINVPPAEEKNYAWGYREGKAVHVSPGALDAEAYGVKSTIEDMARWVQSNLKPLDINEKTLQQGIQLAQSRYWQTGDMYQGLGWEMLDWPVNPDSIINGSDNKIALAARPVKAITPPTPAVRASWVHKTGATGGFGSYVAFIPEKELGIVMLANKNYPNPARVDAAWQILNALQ
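20 mM phosphate pH 7.0 + 0.01% (detergent screen) or 0.0001% Triton X-100; 5.3 nM AmpC reagent; cpd preinc 15 min RT; nitrocefin (800 uM stock) to start; A480 q20 s × 4 min; Activity was normalised to no-enzyme and no-compound control wells.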
AMA1-RON2 inh: disrupts binding of P. falciparum AMA1 to RON2; AlphaScreen AMA1-biotinylated RON2 peptide binding; Potency, µM (highest dose often 58.2 µM), for the others: at the top dose activity change, negative = inhibition, hits mostly inhibitors; actives 0.2% (n = 360,000); AID 720542;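 further: 0% = vehicle wells and -100% = peptide control; nearly all actives have a fitted effect of over 45% in size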
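AMA1 (3D7) with his tag at 25 nM final met compounds first, then biotinylated RON2 peptide at 25 nM; detection used donor plus acceptor beads, 10 µg/mL apiece, read by AlphaScreen after 30 min at room temperature.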
AmpC inh detg: AmpC beta-lactamase inhibition with detergent present. P00811. actives 0.041% (n = 370,000). Potency, µM (doses to about 114 µM), without a hit: top-dose activity change, negative = inhibition, hits mostly inhibitors. AmpC hydrolysis of nitrocefin, absorbance 480 nm, 0.01% Triton;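 further: 0% = no-compound wells and -100% = no-enzyme wells; nearly all actives have a fitted effect of over 25% in size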
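AmpC (5.3 nM in the dispensed reagent) in 20 mM phosphate pH 7.0 with 0.01% (detergent screen) or 0.0001% Triton X-100 was preincubated with compounds for 15 min at room temperature. Nitrocefin was then added from an 800 uM solution, and hydrolysis was followed at 480 nm.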
Active calls of the source: *; u = inconclusive; x = no result shown; ! = repeats disagree; [ ] = remark or other dose. Compounds with a hit are over-represented: about 11% of the library has one in this group of screens. The call rests on the fitted dose curve; in most records, active means well fitted curve in the direction sought with a large enough effect; inconclusive means small, poorly fitted or top-dose-only effect, or another doubt; inactive means no such curve, though single readings can be large; an effect the other way counts as inactive or inconclusive. Unless noted, on the % scale 0 is the no-effect control and ±100 the full control effect; potency means the concentration at half of the fitted maximal effect.

SMILES | Pf growth 96h | Pf growth 48h | HCV inhibitor | AmpC inh no detg | AMA1-RON2 inh | AmpC inh detg
CC(C)n1cnc2c(N(C)c3cccc(Cl)c3)nc(N(CCO)CCO)nc21 | 9.28µM* | 13.1µM* | u | 128.4% | -6.1% | 1.7%
COc1ccc(CNCCc2ccc(Cl)cc2Cl)cc1 | 5.86µM* | 6.6% | 29.3% | -10.8% | 1.0% | -2.5%
O=C(O)CCC(=O)Nc1ccc(-n2ccc(C(F)(F)F)n2)cc1 | 58.3% | 1.65µM* | 19.9% | -11.3% | -10.7% | -4.3%
COc1cccc(NC(=O)Nc2nc(-c3ccc(OC)c(OC)c3)cs2)c1 | 11.7µM* | u | 2.82µM* | 7.1% | -23.7% | 9.8%
c1ccc(-c2nc3ccccn3c2NC2CCCC2)nc1 | 18.9% | 10.4µM* | u | 22.4% | 5.3% | 0.7%
O=C(Nc1ccc(S(=O)(=O)Nc2ncccn2)cc1)c1ccccc1 | 1.17µM* | 0.0% | 17.1% | -8.8% | 8.3% | u
Cc1ccc(N(CC(=O)N/N=C/c2cccs2)S(C)(=O)=O)cc1 | u | -12.0% | 34.0% | -24.4% | 15.6% | 4.0%
CCOC(=O)c1[nH]c2ccc(OC)cc2c1NC(=O)c1ccc2c(c1)OCO2 | 8.1% | 5.0% | u | -6.3% | 6.6% | 4.2%
COc1ccc(C(=O)Nc2ccccc2[N+](=O)[O-])cc1S(=O)(=O)N1CCOCC1 | u | -14.1% | u | 34.8% | 20.3% | 3.2%
COC(=O)c1ccc2c(=O)n(Cc3ccco3)c(SCC(=O)Nc3ccc(C)c(Cl)c3)nc2c1 | x | u | 9.7% | -33.5% | 14.3% | u
CCOC(=O)c1ccc(NS(=O)(=O)c2c(C)nc3sccn3c2=O)cc1 | 10.4µM* | 30.8% | -23.9% | -10.6% | -2.7% | -8.2%
CC(C)CCN1CCN(Cc2cccn2-c2ccc(Cl)cn2)CC1CCO (stereo not drawn) | 0.4% | 9.28µM* | -7.2% | 0.2% | 4.8% | 5.0%
O=C(CSc1n[nH]c(-c2ccccc2)n1)N1CCN(c2ccccc2F)CC1 | x | x | x | x | x | -8.6%
COc1ccc(-c2sc3cc(OC)c(OC)cc3c2C#CCO)cc1 | x | x | 1µM* | 45.1% | u | x
C=CCN1c2ccccc2[C@]23C[C@@H](C(=O)OC)N(C(=O)NCCC)C2=NC(C(=O)OC)=C(C(=O)OC)[C@H]13 | 4.15µM* | 3.29µM* | u | 60.4% | 11.9% | 4.3%
Cc1ccc(C(=O)Nc2cccc(OCc3cc(=O)n4c5c(sc4n3)CCCC5)c2)cc1 | x | x | x | x | x | 0.9%
Cc1c(NC(=O)C(C)(C)Oc2ccc(Cl)cc2)cccc1-c1nc2ncccc2o1 | x | x | x | x | x | 1.0%
CC1=C(C(=O)Nc2ccccc2)C(c2ccccn2)n2nc(SCc3ccccc3)nc2N1 (stereo not drawn) | x | x | x | x | x | -8.4%
CCCCCCCCNCCS(=O)(=O)NCCCCCCCC | x | x | 3.16µM* | x | 8.7% | x
CC(C)(C)c1cc(O)ccc1O | 10.7µM* | 6.01µM* | x | x | x | x
CC1CCCN(C(=O)c2cc3c(Cl)nc4ccccc4c3s2)C1 (stereo not drawn) | x | x | x | x | x | 19.2%
COc1ccc(/C=C/C(=O)Nc2cc(F)ccc2C)cc1S(=O)(=O)N1CCOCC1 | u | 14.7µM* | u | 64.4% | -2.0% | -3.3%
CC(C)c1nn2c(=O)cc(COC(=O)c3ccc(NC(=O)CCc4ccccc4)cc3)nc2s1 | x | x | x | x | x | 10.9%
O=C(c1ccco1)N1CCN(Cc2c(Cl)cccc2Cl)CC1 | 2.62µM* | 18.6% | -10.0% | 1.6% | -1.2% | -16.4%
CC(C)N(C(=O)Cn1cc(S(=O)(=O)Cc2ccc(C(F)(F)F)cc2)c2ccccc21)C(C)C | x | x | x | x | x | 8.6%
SMILES | Pf growth 96h | Pf growth 48h | HCV inhibitor | AmpC inh no detg | AMA1-RON2 inh | AmpC inh detg
O=C(c1cnn(-c2cccc(F)c2)c1-n1cccc1)N1CCN(c2ccccc2F)CC1 | x | x | x | x | x | 4.3%
CCCN(CCC)[C@@H]1CCc2cccc(O)c2C1 | 4.15µM* | 5.22µM* | -20.1% | -12.7% | -1.5% | 3.9%
CCCOc1ccc(C(=O)Nc2ccc(NC(=O)c3ccccc3)c(Br)c2)cc1 | x | x | x | x | x | 16.5%
Cc1ccc(S(=O)(=O)N2CCN(C(=O)C3COc4ccccc4O3)CC2)cc1C (stereo not drawn) | x | u | x | 6.6% | -6.3% | 3.7%
O=C(CSc1nc2cc(Cl)ccc2c(=O)n1Cc1ccco1)Nc1ccc(S(=O)(=O)N2CCOCC2)cc1 | 10.4µM* | u | u | -29.2% | 6.8% | -9.3%
CCCN(CCC)CCNC(=O)C1CCCN(S(=O)(=O)c2cccc3nsnc23)C1 (stereo not drawn) | x | x | x | x | x | 1.2%
O=C(O)c1ccc2c(c1)C(=O)N([C@H](Cc1ccc(C(F)(F)F)cc1)C(=O)O)C2=O | 13.3% | u | x | -19.8% | x | -7.5%
O=C(OCc1ccc(Br)cc1)c1cccc(S(=O)(=O)N2CCCC2)c1 | 10.4µM* | u | u | -46.0% | 8.3% | -7.2%
Cc1nn(CC(=O)NCc2ccc(F)cc2)c2ccccc12 | x | x | x | x | x | 20.9%
Cc1ccc(NC(=O)C2CCCN2c2nn3c(=O)cc(C)nc3s2)cc1 (stereo not drawn) | 11.7µM* | 14.2% | -3.6% | -13.1% | 20.3% | -7.9%
CCCCCCCCOC(=O)C1=C(C)Nc2nnnn2C1c1cccs1 (stereo not drawn) | x | x | -4.0% | 0.9% | -1.7% | u
O=C(Cn1c(=O)c(=O)n(Cc2ccccc2)c2ccc(Cl)cc21)Nc1cc(F)ccc1F | u | -4.0% | x | -35.5% | x | u
O=[N+]([O-])c1ccc(O)c(C=Nc2ccc3nc(-c4ccccc4)[nH]c3c2)c1 | 1.47µM* | -9.2% | 17.2% | -43.3% | 19.1%[11.6 µM] | -7.3%
C[C@@H](Oc1ccccc1)c1nnn(Cc2ccccc2)c1-c1c([C@@H](C)Oc2ccccc2)nnn1Cc1ccccc1 | 6.57µM* | u | -21.4% | -15.3% | 5.4% | -8.5%
COc1ccc(-c2[nH]ncc2CN2CCSCC2)c(OC)c1 | 11.7µM* | -0.9% | -4.7% | -16.0% | 3.9% | 1.6%
Cc1ccccc1NC(=O)c1ccc(F)c(S(=O)(=O)N2CCN(c3ccccn3)CC2)c1 | x | 13.1µM* | u | -34.5% | -6.1% | u
